Measured values from PubChem BioAssay (NCI).
Compounds without any hit were thinned out: in the full panel of roughly 83,000, 20% have a hit.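 Single-concentration screen, 48 h exposure, 96-well plates. Endpoint: percent growth. Below 10 = active.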 Activity calls are given as the source filed them.

Tests used:
Assay in all cases: NCI-60 one-dose screen, 48 h (100 = growth as untreated, 0 = no growth, -100 = all killed)
Details in all cases: 10 µM unless noted
RPMI-8226 leukemia = test system: RPMI-8226 leukemia
OVCAR-8 ovarian = test system: OVCAR-8 ovarian
OVCAR-5 ovarian = test system: OVCAR-5 ovarian
OVCAR-4 ovarian = test system: OVCAR-4 ovarian
OVCAR-3 ovarian = test system: OVCAR-3 ovarian
HS 578T breast = test system: HS 578T breast
NCI/ADR-RES ovarian = test system: NCI/ADR-RES ovarian
T-47D breast = test system: T-47D breast
SK-OV-3 ovarian = test system: SK-OV-3 ovarian
IGROV1 ovarian = test system: IGROV1 ovarian

Measured: growth

Cc1cccc2c(=O)c3c(sc12)c(NCCCNCCO)nc1ccccc13
active: RPMI-8226 leukemia -26.5%
inactive: OVCAR-8 ovarian 45.4% | OVCAR-5 ovarian 74.4% | OVCAR-4 ovarian 54.3% | OVCAR-3 ovarian 64.5% | HS 578T breast 45.4% | NCI/ADR-RES ovarian 60.5% | T-47D breast 62.7%

COc1ccc(/C=C/C(=O)c2ccc(Nc3nc(NCCO)nc(Nc4ccc(Cl)cc4)n3)cc2)cc1
inactive: OVCAR-8 ovarian 71.8% | OVCAR-5 ovarian 95.7% | OVCAR-4 ovarian 62.6% | OVCAR-3 ovarian 73.1% | HS 578T breast 87.5% | NCI/ADR-RES ovarian 83.2% | T-47D breast 38%
active: RPMI-8226 leukemia 8.06%

CCOC(=O)c1c(Cl)c2c(n1Cc1ccccc1)-c1oncc1CCC2
inactive: RPMI-8226 leukemia 50.6% | OVCAR-8 ovarian 84.3% | OVCAR-5 ovarian 95.3% | SK-OV-3 ovarian 95.2% | IGROV1 ovarian 75.1% | OVCAR-3 ovarian 39.5% | HS 578T breast 69.7% | NCI/ADR-RES ovarian 43.5% | T-47D breast 80.7%

COc1cc(/C=C2\Oc3cc(OCCCN4CCCC4)ccc3C2=O)cc(OC)c1
active: OVCAR-3 ovarian -34.6%
inactive: RPMI-8226 leukemia 49.4% | OVCAR-8 ovarian 56.4% | OVCAR-5 ovarian 89.4% | OVCAR-4 ovarian 75.2% | IGROV1 ovarian 51% | HS 578T breast 70.2% | NCI/ADR-RES ovarian 80.8% | T-47D breast 88.8%

COC(=O)c1ccc(NC(=O)CSc2nc3ccccc3c(=O)n2-c2ccccc2)cc1
inactive: RPMI-8226 leukemia 89.4% | OVCAR-8 ovarian 101% | OVCAR-5 ovarian 94.7% | OVCAR-4 ovarian 90.6% | IGROV1 ovarian 90.9% | OVCAR-3 ovarian 92.6% | HS 578T breast 101% | NCI/ADR-RES ovarian 104% | T-47D breast 92.1%

CC(C)c1ccc(S(=O)(=O)NC(=O)NC2CCCC2)cc1
inactive: RPMI-8226 leukemia 105% | OVCAR-8 ovarian 98.5% | OVCAR-5 ovarian 97.4% | OVCAR-4 ovarian 97.2% | IGROV1 ovarian 105% | OVCAR-3 ovarian 110% | HS 578T breast 103% | NCI/ADR-RES ovarian 105% | T-47D breast 98.9%

Cc1ccc(C2CC(c3ccc(Nc4nc(NCCO)nc(Nc5ccc(Cl)cc5)n4)cc3)=NN2c2cc(Cl)cc(Cl)c2)cc1 (centres undefined)
inactive: RPMI-8226 leukemia 101% | OVCAR-8 ovarian 97.4% | OVCAR-5 ovarian 94.2% | OVCAR-4 ovarian 102% | IGROV1 ovarian 87.8% | OVCAR-3 ovarian 102% | HS 578T breast 68.3% | NCI/ADR-RES ovarian 105% | T-47D breast 94.5%

CC(=O)c1ccc(NC(=O)Nc2ccc(S(=O)(=O)Nc3ccc(Cl)nn3)cc2)cc1
inactive: RPMI-8226 leukemia 108% | OVCAR-8 ovarian 98.7% | OVCAR-5 ovarian 95.3% | OVCAR-4 ovarian 110% | IGROV1 ovarian 99.5% | OVCAR-3 ovarian 108% | HS 578T breast 98.4% | NCI/ADR-RES ovarian 103% | T-47D breast 101%

COC(=O)/C(CCC=C(C)C)=C1\[C@@H](OC(C)=O)C[C@@]2(C)[C@H]1CC(=O)N[C@H]1[C@@]3(C)CCNC(=O)[C@@H](C)[C@@H]3CC[C@@]12C
inactive: RPMI-8226 leukemia 97.8% | OVCAR-8 ovarian 98.3% | OVCAR-5 ovarian 102% | OVCAR-4 ovarian 101% | OVCAR-3 ovarian 107% | HS 578T breast 97.1% | NCI/ADR-RES ovarian 106% | T-47D breast 88.9%

Nc1nc(-c2cnccn2)nn1-c1nc2ccccc2s1
inactive: RPMI-8226 leukemia 82% | OVCAR-8 ovarian 99.9% | OVCAR-5 ovarian 104% | OVCAR-4 ovarian 97.7% | IGROV1 ovarian 100% | OVCAR-3 ovarian 108% | HS 578T breast 99.3% | NCI/ADR-RES ovarian 101% | T-47D breast 96.9%

C[C@@H](C(=O)NCCCC#Cc1cnc(Nc2ccc(C#N)cc2)nc1NC1CC1)N(C)C(=O)/C=C/CN(C)C
inactive: RPMI-8226 leukemia 14.9% | OVCAR-8 ovarian 55.9% | OVCAR-5 ovarian 66.3% | OVCAR-4 ovarian 38.7% | IGROV1 ovarian 41.1% | OVCAR-3 ovarian 29.3% | HS 578T breast 59% | NCI/ADR-RES ovarian 78.2% | T-47D breast 54.9%

Cc1ccc(N=NC2C(=O)N(c3ccc(Cl)cc3)N(c3ccc(Cl)cc3)C2=O)cc1
inactive: RPMI-8226 leukemia 78.1% | OVCAR-8 ovarian 98.2% | OVCAR-5 ovarian 99.8% | OVCAR-4 ovarian 102% | IGROV1 ovarian 95.8% | OVCAR-3 ovarian 93.3% | HS 578T breast 102% | NCI/ADR-RES ovarian 98.9% | T-47D breast 83.2%

O=C(/C=C/c1ccc(C(F)(F)F)cc1)c1ccc(Nc2nc(NCCO)nc(N3CCOCC3)n2)cc1
active: RPMI-8226 leukemia 2.35% | OVCAR-3 ovarian -31.9%
inactive: OVCAR-8 ovarian 28.5% | OVCAR-5 ovarian 68.6% | OVCAR-4 ovarian 22.8% | IGROV1 ovarian 25.4% | HS 578T breast 78.1% | NCI/ADR-RES ovarian 74.7% | T-47D breast 32.7%

COC(=O)/C(CCC=C(C)C)=C1\[C@@H](OC(C)=O)C[C@@]2(C)[C@H]1CC(=O)[C@H]1[C@@]3(C)CC[C@H](NCc4ccccc4)[C@@H](C)[C@@H]3CC[C@@]12C
inactive: RPMI-8226 leukemia 49.5% | OVCAR-8 ovarian 92.4% | OVCAR-5 ovarian 95% | OVCAR-4 ovarian 80.7% | OVCAR-3 ovarian 89.2% | HS 578T breast 73.7% | NCI/ADR-RES ovarian 88.3% | T-47D breast 92.3%

Cc1cc2c(c(C)c1Cl)C(=O)/C(=C/c1cccc([N+](=O)[O-])c1)O2
inactive: RPMI-8226 leukemia 108% | OVCAR-8 ovarian 94.4% | OVCAR-5 ovarian 100% | OVCAR-4 ovarian 86.5% | IGROV1 ovarian 96.6% | OVCAR-3 ovarian 107% | HS 578T breast 95.8% | NCI/ADR-RES ovarian 101% | T-47D breast 98.4%

O=C1/C(=C/c2ccc(O)cc2)COc2ccc(O)c(O)c21
active: RPMI-8226 leukemia -6.76% | IGROV1 ovarian 8.79% | OVCAR-3 ovarian -8.96%
inactive: OVCAR-8 ovarian 17.6% | OVCAR-5 ovarian 43.7% | OVCAR-4 ovarian 43.7% | HS 578T breast 47.4% | NCI/ADR-RES ovarian 27.2% | T-47D breast 11.8%

Cn1c(/C=C(\C#N)c2ccccc2)nc2c(N3CCOCC3)nc(Cl)nc21
active: RPMI-8226 leukemia -24.3% | OVCAR-8 ovarian 8.78% | OVCAR-5 ovarian -50.1% | OVCAR-4 ovarian -58.4% | OVCAR-3 ovarian -91.8% | HS 578T breast -20% | NCI/ADR-RES ovarian 3.17% | T-47D breast -37.8%

C[n+]1c2ccccc2nc2ccc(NCCO)cc21
inactive: RPMI-8226 leukemia 66.8% | OVCAR-8 ovarian 82.1% | OVCAR-5 ovarian 102% | SK-OV-3 ovarian 112% | IGROV1 ovarian 63.9% | OVCAR-3 ovarian 79.2% | HS 578T breast 82.7% | NCI/ADR-RES ovarian 86.4% | T-47D breast 91.9%

O=C(c1nc2ccccc2[nH]1)C1C(c2ccc([N+](=O)[O-])cc2)C2CC3CCCCC3N2[C@@]12C(=O)Nc1cc(Cl)ccc12 (some centres undefined)
active: RPMI-8226 leukemia 6.29%
inactive: OVCAR-8 ovarian 35% | OVCAR-5 ovarian 46.3% | OVCAR-4 ovarian 20.6% | OVCAR-3 ovarian 29.6% | HS 578T breast 54.6% | NCI/ADR-RES ovarian 29.2% | T-47D breast 28.8%

COc1ccc(Cn2cc(Cn3c(=O)c(-c4nc5ccccc5[nH]4)cc4ccccc43)nn2)c(OC)c1OC
inactive: RPMI-8226 leukemia 16.1% | OVCAR-8 ovarian 23.9% | OVCAR-5 ovarian 19.1% | IGROV1 ovarian 27% | T-47D breast 29.7%
active: OVCAR-4 ovarian 0.605% | OVCAR-3 ovarian -32.5% | HS 578T breast -9.86% | NCI/ADR-RES ovarian -2.32%

COc1nccc2cc3c(=O)n4c(cc5ccccc54)c(=O)n3c12
inactive: RPMI-8226 leukemia 95.7% | OVCAR-8 ovarian 111% | OVCAR-5 ovarian 107% | SK-OV-3 ovarian 102% | IGROV1 ovarian 66.9% | OVCAR-3 ovarian 103% | HS 578T breast 106% | NCI/ADR-RES ovarian 100% | T-47D breast 68.4%

CCCN1CCN(c2ccc3nc(-c4ccc5nc(-c6cc(OC)ccc6OC)[nH]c5c4)[nH]c3c2)CC1
active: RPMI-8226 leukemia -17%
inactive: OVCAR-8 ovarian 106% | OVCAR-5 ovarian 113% | OVCAR-4 ovarian 81.1% | IGROV1 ovarian 103% | OVCAR-3 ovarian 122% | HS 578T breast 111% | NCI/ADR-RES ovarian 111% | T-47D breast 98.8%

CCN1C(=O)N(c2ccccc2)C2Nn3c(s/c(=C4\C(=O)N(C(C)C)c5ccccc54)c3=O)=NC21 (centres undefined)
inactive: RPMI-8226 leukemia 97.7% | OVCAR-8 ovarian 103% | OVCAR-5 ovarian 102% | OVCAR-4 ovarian 105% | IGROV1 ovarian 99.6% | OVCAR-3 ovarian 117% | HS 578T breast 99.7% | NCI/ADR-RES ovarian 109% | T-47D breast 102%

FC(F)(F)c1cccc(CNC2CCN(CCc3ccccc3)CC2)c1
active: RPMI-8226 leukemia -10.3%
inactive: OVCAR-8 ovarian 79.5% | OVCAR-5 ovarian 84.6% | SK-OV-3 ovarian 81.2% | IGROV1 ovarian 61.9% | OVCAR-3 ovarian 64.7% | HS 578T breast 88.1% | NCI/ADR-RES ovarian 65.2% | T-47D breast 86.7%

CCOc1cc(Cl)c(C(C)NC(=O)c2cccc(OC)c2)cc1OCC (centres undefined)
inactive: OVCAR-5 ovarian 30.2% | SK-OV-3 ovarian 35.4% | IGROV1 ovarian 28.2% | HS 578T breast 18% | T-47D breast 13.5%
active: RPMI-8226 leukemia -6.93% | OVCAR-8 ovarian -19.9% | OVCAR-3 ovarian -82.5% | NCI/ADR-RES ovarian 1.86%

COC(=O)c1c2c(c(C)[n+]([O-])c1C)C(=O)C=C(NCc1ccccc1)C2=O
active: RPMI-8226 leukemia -0.203% | OVCAR-8 ovarian 4.33% | OVCAR-5 ovarian -63.3% | OVCAR-4 ovarian -95% | IGROV1 ovarian -56.6% | OVCAR-3 ovarian -35.4% | HS 578T breast -30.6% | NCI/ADR-RES ovarian -14% | T-47D breast -34.4%

O=c1c2cccc(F)c2sc2c(N3CCNCC3)nc3ccccc3c12
inactive: OVCAR-8 ovarian 32.7% | OVCAR-5 ovarian 61.9% | OVCAR-4 ovarian 46.9% | IGROV1 ovarian 28.3% | OVCAR-3 ovarian 30.9% | HS 578T breast 34.8% | NCI/ADR-RES ovarian 42.6% | T-47D breast 36.3%
active: RPMI-8226 leukemia 1.83%

O=Cc1cc2ccccc2nc1Nc1nccs1
inactive: RPMI-8226 leukemia 64% | OVCAR-8 ovarian 47.6% | OVCAR-5 ovarian 85.6% | OVCAR-4 ovarian 75.8% | IGROV1 ovarian 42.6% | OVCAR-3 ovarian 55.2% | HS 578T breast 91.9% | NCI/ADR-RES ovarian 77% | T-47D breast 77.5%

COC(=O)/C(CCC=C(C)C)=C1\[C@@H](OC(C)=O)C[C@@]2(C)[C@H]1C[C@@H](O)[C@H]1[C@@]3(C)CC[C@H](NCCCNCCCCNCCCN)[C@@H](C)[C@@H]3CC[C@@]12C
inactive: RPMI-8226 leukemia 20.2% | OVCAR-8 ovarian 54.6% | OVCAR-5 ovarian 88.1% | OVCAR-4 ovarian 85.1% | OVCAR-3 ovarian 83% | HS 578T breast 82.7% | NCI/ADR-RES ovarian 65.9% | T-47D breast 57%
